High-throughput results deposited in PubChem by Sanford-Burnham Center for Chemical Genomics.
A selection: hits, their analogues and other compounds. The true share with any hit is near 2.2%.
KKLEB tox: reduces viability of KKLEB cystic fibrosis airway cells. KKLEB CF airway cells viability, ATPlite luminescence, overnight; hits give low values; cells stimulated with P. aeruginosa culture filtrate. activity change (cytotoxicity), % at 5 µM. 360,000 compounds, 0.36% hits. AID 602141;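 active = corrected activity change at or below -50% at 5 µM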
iPSC survival up: enhancers of human iPSC single-cell survival; 360,000 compounds, 0.044% hits; survival enhancement, % at 20 µM; hiPSC single-cell survival, ATPlite luminescence; 100% = ROCK inhibitor wells, 0% = DMSO; in the data active = survival enhancement above about 18%;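 note: cells exposed to compounds for 16 hours before the ATP read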
CF NFkB block: blocks PAF-induced NF-kB reporter in cystic fibrosis cells | KKLEB NF-kB-GFP reporter, GFP fluorescence overnight | inhibition, % at 5 µM | 360,000 compounds, 0.86% hits;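 active = at least 50% inhibition at 5 µM, scaled per plate between neutral and stimulator controls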;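 note: PAF is a Pseudomonas aeruginosa culture filtrate used as stimulus; plate controls were PAF-stimulated DMSO wells for no effect and unstimulated DMSO wells for full effect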
HIF-2a block: HIF-2a inhibition; 786-0 RCC cells HIF-2a reporter, luciferase luminescence, overnight; inhibition, % at 18.8 µM; 360,000 compounds, 0.72% hits;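 active = inhibition of the luminescence signal of 40% or more relative to plate controls, in a single-dose primary screen at 18.75 µM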
PPC-1+TRAIL kill: kills PPC-1 cancer cells in the presence of TRAIL. PPC-1 cells + TRAIL, ATPLite viability luminescence. cell killing (% activity), % at 4 µM or 5 µM. 220,000 compounds, 0.41% hits. AID 1443;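 active = cell killing above 50% in the first pass at 4 µM, then a duplicate retest at 5 µM averaging 50% or more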;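 note: plate controls were cells with TRAIL plus DMSO for no effect and medium-only wells lacking cells for full effect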
TRAIL sens C8: sensitizes caspase-8 expressing cells to TRAIL; NB7+C8 cells + TRAIL, ATPlite viability luminescence; inhibition (viability loss, TRAIL sensitization), % at 10 µM; 360,000 compounds, 1% hits; AID 624354;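 active = compounds causing at least 50% loss of cell viability in the single-dose screen, relative to plate controls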
PPC-1 tox: kills PPC-1 cells | cytotoxicity, % at 5 µM | 1,200 compounds, 50% hits | shares compounds with PPC-1+TRAIL kill | PPC-1 viability, ATPlite luminescence, overnight;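 active = reconfirmed compounds whose average cytotoxicity reaches 50% or more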;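 note: 0% = DMSO-treated cells and 100% = wells holding medium but no cells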
Starred values were filed as active, the others as inactive; x = not tested or not shown.

SMILES	KKLEB tox	iPSC survival up	CF NFkB block	HIF-2a block	PPC-1+TRAIL kill	TRAIL sens C8	PPC-1 tox
COCc1cc(=O)[nH]c(SCCS(=O)(=O)c2ccc(C)cc2)n1	-15	1	-7	0	16	-3	x
COc1ccc2c(=O)c(-c3nc(C)cs3)coc2c1	-8	-6	-39	-7	45	66*	57*
CC1CCCN(CCCNC(=O)c2ccc(N3CCCC3=O)cc2)C1 (configuration not stated)	-20	0	12	8	x	0	x
Cc1ccc(CNC(=O)C2(C)Oc3ccccc3NC2=O)cc1 (configuration not stated)	-5	-2	3	13	1	2	4
COc1ccc(Nc2nc(OC)nc(OC)n2)cc1	-5	0	5	-38	x	-9	x
CN(C)/C=C(/C(=O)c1ccccc1Cl)S(=O)(=O)c1ccccc1	-10	4	14	8	x	-5	x
Cc1[nH]c2ccccc2c1CC#N	1	-1	-12	21	18	-3	x
COc1cc(OCc2ccc(C)cc2)ccc1CNC[C@H]1O[C@@H](n2cnc(C(N)=O)n2)[C@H](O)[C@@H]1O	4	0	6	-70	x	-12	x
O=C1NC(=O)C(=CC=Cc2ccccc2)S1	-17	3	-8	-214	x	-2	x
O=c1oc2ccccc2cc1-c1nc2ccccc2o1	9	-2	-14	-165	35	13	x
OC(CNCCc1ccc(C(F)(F)F)cc1)COc1cccc2ccccc12 (configuration not stated)	-10	-3	10	21	20	18	x
O=C(Nc1nc2ccccc2[nH]1)c1ccccc1F	-30	-3	8	75*	77*	90*	79*
CC1C=CCC2C(=O)N(c3cccc(C(=O)Nc4ccc(Br)cc4)c3)C(=O)C12 (configuration not stated)	-16	0	23	-24	x	0	x
COc1ccc(-c2noc(N3CCC(C(=O)N(C)c4ccccc4)CC3)n2)cc1	13	1	-4	-37	x	10	x
CC1(C)CC(=O)C=C(NNC(=O)c2ccccc2O)C1	-2	-4	-1	-113	79*	71*	75*
CCOc1ccc(-c2cc(C(=O)O)c3ccccc3n2)cc1	0	-3	8	-120	77*	83*	77*
CC(C)(C)NS(=O)(=O)c1cc(C(=O)O)ccc1Cl	0	0	10	13	19	1	x
CC(c1ccco1)N(C(=O)COc1ccc(Cl)cc1Cl)c1ccccn1 (configuration not stated)	-16	-2	7	-46	14	57*	4
Cc1cccc(N2C(=S)NC3c4ccccc4OC2(C)C3C(=O)N(C)C)c1 (configuration not stated)	6	0	-29	18	4	-4	-1
CCc1ccc(Nc2nnc(SCC(=O)NCCN3C(=O)CSC3=O)s2)cc1	-12	-3	-7	-127	45	58*	45
CC(C)N(C(=O)COC(=O)c1cncc(Br)c1)C(C)C	4	0	2	11	10	0	x
Cc1ccc(N2CC(C(=O)Nc3c4c(nn3C(C)(C)C)CS(=O)(=O)C4)CC2=O)cc1 (configuration not stated)	-2	0	-36	9	x	0	x
Cc1ccc(-c2nc3cc(N)ccc3o2)c(C)c1	10	-6	-10	-85	44	58*	48
COc1ccc(/C=C/C(=O)c2ccc3c(c2)OCO3)cc1OC	-9	-1	-19	-35	x	2	x
COCC(C)n1c(C)cc(C(=O)COC(=O)c2ccc(N3CCCC3=O)cc2)c1C (configuration not stated)	6	1	-12	9	-8	7	3
CC(=O)c1c2c3c(c(Br)ccc3n(C)c1=O)C(=O)c1ccccc1-2	-11	0	-23	11	x	-3	x
COc1cccc(/C=C/C(=O)Nc2ccc3c(c2)OCCO3)c1OC	-32	-1	-9	-103	70*	80*	66*
